This passage reports inhibition results from ChEMBL document CHEMBL1961873, “Compounds: GSK PKIS; Assays: Nanosyn kinase panel” (2012).

For assay [1], the target named is T1, Inhibitor of nuclear factor kappa-B kinase subunit epsilon (Homo sapiens) (UniProt Q14164).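 Note: reported values are averaged percent inhibition figures against human IKKε.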
T1 sequence (whole entry): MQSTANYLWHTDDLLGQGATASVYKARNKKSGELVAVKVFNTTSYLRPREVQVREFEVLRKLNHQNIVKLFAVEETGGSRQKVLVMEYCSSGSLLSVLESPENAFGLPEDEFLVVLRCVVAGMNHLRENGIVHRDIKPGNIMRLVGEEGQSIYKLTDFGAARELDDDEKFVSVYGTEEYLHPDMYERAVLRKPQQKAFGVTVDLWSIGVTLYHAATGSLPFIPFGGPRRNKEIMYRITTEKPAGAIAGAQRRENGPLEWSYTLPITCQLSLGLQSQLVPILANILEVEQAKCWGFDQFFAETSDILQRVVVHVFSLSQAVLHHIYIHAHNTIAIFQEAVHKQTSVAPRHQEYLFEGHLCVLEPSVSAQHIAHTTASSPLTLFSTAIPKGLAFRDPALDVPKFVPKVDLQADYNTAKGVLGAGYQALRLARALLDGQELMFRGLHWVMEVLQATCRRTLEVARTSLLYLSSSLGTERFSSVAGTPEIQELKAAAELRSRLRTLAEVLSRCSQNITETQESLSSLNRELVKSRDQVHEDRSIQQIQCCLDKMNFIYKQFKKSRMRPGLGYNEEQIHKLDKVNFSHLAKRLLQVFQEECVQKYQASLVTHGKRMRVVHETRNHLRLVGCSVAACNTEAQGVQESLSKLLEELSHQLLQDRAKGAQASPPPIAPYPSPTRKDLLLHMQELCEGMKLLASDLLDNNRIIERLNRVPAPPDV
Conditions: at 1 µM.

Assay [2] concerns the target T2, Serine/threonine-protein kinase Nek1 (Homo sapiens) (UniProt Q96PY6).
T2 sequence (whole entry): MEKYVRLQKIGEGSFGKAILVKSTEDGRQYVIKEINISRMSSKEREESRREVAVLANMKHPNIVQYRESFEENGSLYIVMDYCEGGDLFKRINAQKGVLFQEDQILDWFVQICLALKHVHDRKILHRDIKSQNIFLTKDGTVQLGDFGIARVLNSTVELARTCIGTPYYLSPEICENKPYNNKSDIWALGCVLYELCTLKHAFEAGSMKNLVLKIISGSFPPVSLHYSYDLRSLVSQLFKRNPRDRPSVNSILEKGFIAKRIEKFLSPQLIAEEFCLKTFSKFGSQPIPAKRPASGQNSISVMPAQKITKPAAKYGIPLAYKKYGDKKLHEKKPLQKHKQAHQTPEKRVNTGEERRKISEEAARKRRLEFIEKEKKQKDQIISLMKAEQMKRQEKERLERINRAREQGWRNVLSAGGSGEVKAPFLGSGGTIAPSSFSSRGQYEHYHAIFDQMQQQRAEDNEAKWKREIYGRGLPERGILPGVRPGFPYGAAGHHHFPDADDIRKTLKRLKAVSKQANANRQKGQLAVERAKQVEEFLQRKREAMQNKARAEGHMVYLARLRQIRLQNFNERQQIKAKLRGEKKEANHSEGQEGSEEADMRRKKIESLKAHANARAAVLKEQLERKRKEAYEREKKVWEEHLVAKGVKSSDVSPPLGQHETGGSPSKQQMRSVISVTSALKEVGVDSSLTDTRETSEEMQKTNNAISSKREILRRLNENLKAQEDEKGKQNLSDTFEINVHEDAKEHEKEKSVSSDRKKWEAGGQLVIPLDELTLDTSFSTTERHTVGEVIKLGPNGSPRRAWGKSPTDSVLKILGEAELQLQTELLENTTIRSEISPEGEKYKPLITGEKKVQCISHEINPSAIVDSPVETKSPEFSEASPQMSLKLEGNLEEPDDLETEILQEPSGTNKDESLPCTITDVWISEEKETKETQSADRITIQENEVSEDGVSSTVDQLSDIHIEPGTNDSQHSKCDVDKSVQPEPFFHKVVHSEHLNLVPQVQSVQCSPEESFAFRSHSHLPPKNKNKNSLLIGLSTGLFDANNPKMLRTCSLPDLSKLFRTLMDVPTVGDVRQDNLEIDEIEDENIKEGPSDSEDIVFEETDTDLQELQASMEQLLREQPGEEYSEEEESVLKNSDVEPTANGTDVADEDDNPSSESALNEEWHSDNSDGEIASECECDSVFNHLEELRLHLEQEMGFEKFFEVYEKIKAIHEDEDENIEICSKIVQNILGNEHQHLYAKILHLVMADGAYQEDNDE
Conditions: at 0.1 µM.

Assay [3] addresses T2, Serine/threonine-protein kinase Nek1 (Homo sapiens). Particulars: at 1 µM.
Assay [4] deals with T3, Serine/threonine-protein kinase Nek2 (Homo sapiens) (UniProt P51955).
T3 sequence (whole entry): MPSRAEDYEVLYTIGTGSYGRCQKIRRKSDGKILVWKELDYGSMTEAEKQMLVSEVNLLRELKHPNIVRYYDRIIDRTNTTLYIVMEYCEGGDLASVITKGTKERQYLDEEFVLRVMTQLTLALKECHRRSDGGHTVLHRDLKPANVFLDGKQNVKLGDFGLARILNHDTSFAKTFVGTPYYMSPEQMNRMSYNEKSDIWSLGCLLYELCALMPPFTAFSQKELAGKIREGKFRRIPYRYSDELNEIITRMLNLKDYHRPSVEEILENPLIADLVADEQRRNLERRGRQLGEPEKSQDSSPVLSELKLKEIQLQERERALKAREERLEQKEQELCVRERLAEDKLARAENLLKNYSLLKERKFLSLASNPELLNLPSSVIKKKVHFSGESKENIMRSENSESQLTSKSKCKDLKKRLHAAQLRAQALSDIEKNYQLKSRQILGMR
Conditions: at 0.1 µM.

In assay [5] the target is T3, Serine/threonine-protein kinase Nek2 (Homo sapiens). Conditions: at 1 µM.
Assay [6] concerns the target Serine/threonine-protein kinase Nek6 (Homo sapiens) (UniProt Q9HC98). Conditions: at 0.1 µM.
The target is the same in assay [7]. Conditions: at 1 µM.
Assay [8] concerns the target Serine/threonine-protein kinase Nek7 (Homo sapiens) (UniProt Q8TDX7). Conditions: at 0.1 µM.
Assay [9] has the same target. Conditions: at 1 µM.
The target in assay [10] is T4, Serine/threonine-protein kinase Nek9 (Homo sapiens) (UniProt Q8TD19).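 Note: reported value is the mean percent inhibition of NEK9.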
T4 sequence (whole entry): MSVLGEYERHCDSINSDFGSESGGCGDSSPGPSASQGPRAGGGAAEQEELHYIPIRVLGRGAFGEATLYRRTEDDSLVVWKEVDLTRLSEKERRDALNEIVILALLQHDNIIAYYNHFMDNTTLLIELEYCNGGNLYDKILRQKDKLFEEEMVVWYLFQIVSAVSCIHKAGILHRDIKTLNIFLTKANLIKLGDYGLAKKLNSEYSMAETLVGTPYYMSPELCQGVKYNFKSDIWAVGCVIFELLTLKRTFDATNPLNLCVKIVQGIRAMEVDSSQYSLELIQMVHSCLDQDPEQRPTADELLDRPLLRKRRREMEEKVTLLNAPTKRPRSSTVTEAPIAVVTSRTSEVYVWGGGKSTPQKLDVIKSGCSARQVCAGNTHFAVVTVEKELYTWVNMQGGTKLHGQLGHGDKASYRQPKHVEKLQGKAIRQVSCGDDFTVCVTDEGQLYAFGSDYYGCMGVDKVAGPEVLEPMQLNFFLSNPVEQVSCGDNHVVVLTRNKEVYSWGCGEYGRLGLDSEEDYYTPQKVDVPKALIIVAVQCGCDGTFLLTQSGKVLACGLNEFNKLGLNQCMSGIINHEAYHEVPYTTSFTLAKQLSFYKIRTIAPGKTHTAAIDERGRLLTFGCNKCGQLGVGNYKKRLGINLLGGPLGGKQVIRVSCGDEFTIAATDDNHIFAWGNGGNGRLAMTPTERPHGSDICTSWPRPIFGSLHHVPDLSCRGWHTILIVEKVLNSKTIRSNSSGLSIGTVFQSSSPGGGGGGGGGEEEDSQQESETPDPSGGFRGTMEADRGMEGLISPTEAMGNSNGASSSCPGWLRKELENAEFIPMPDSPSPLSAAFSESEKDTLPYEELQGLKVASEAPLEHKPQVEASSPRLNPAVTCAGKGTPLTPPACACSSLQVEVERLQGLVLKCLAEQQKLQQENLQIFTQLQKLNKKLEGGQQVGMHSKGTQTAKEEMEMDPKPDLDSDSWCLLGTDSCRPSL
Particulars: at 0.1 µM.

Chain of Serine/threonine-protein kinase Nek7 (Homo sapiens) (Q8TDX7 whole entry, looked up): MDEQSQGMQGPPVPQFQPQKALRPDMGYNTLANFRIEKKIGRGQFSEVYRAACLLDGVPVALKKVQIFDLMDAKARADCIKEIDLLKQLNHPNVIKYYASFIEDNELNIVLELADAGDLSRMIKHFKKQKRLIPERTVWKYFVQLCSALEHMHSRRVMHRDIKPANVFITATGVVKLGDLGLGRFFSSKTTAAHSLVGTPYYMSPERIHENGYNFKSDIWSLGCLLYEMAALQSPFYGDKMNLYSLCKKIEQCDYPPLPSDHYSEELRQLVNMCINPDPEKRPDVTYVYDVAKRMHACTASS
Chain of Serine/threonine-protein kinase Nek6 (Homo sapiens) (Q9HC98 whole entry): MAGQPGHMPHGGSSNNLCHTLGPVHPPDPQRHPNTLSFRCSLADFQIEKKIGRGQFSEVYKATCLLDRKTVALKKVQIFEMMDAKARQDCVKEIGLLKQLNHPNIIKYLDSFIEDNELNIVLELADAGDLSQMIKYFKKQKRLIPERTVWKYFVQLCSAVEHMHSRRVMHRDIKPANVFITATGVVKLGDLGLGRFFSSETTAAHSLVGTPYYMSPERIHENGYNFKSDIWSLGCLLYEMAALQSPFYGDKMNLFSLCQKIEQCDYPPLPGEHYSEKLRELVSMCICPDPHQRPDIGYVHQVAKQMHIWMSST

In the case of `O=C1NC(=O)C(c2cccc(Cl)c2)=C1Nc1ccc(O)c(Cl)c1`, the inhibition (in general, the drop in the measured response relative to a control, in per cent) was 0.33% in [1]; 0.25% in assay [2]; 0.17% in assay [3]; 1.39% in [4]; 1.51% in [5]; -0.33% in assay [6]. In addition, the inhibition in [7] is -3.08%; in [8] it was 1.78%; in assay [9] it was 1.51%; in assay [10], 1.58%.

For `COC(=O)Nc1nc2cc(Oc3cccc(NC(=O)Nc4cc(C(F)(F)F)ccc4F)c3)ccc2[nH]1`, the inhibition in assay [1] was 0.25%; in [2], -0.22%; in assay [3], 2.32%; in assay [4], 0.79%; in assay [5], 0.72%; in assay [6], 1.5%. In addition, the inhibition is 0.11% in assay [7], 2.69% in assay [8], 1.59% in assay [9] and -4.74% in [10].

In the case of `COc1ccccc1Nc1ncc(-c2ccccc2)o1`, the inhibition turned out to be 7.83% in assay [1]; 3.62% in [2]; 3% in assay [3]; 6.46% in [4]; 6.16% in assay [5]; 0.52% in assay [6]. The inhibition is 1.67% in assay [7], 2.39% in assay [8], 5.45% in assay [9] and 5.2% in assay [10].

With `COc1cc2ncn(-c3cc(O[C@H](C)c4ccccc4Cl)c(C(N)=O)s3)c2cc1OC`, the inhibition in assay [1] was 6.91%; in assay [2], 29.8%; in assay [3], 67.8%; in [4], 12.1%; in assay [5], 48.8%; in assay [6], 2.67%. For the same compound, the inhibition turned out to be 4.93% in assay [7], 3.58% in assay [8], 4.26% in assay [9] and 62% in [10].

As to `COc1ccc2cc(-c3c(-c4ccncc4)nc(-c4ccc([S+](C)[O-])cc4)n3C)ccc2c1` (stereo not given), the inhibition in assay [1] turned out to be 4.64%; in assay [2] it was 1.1%; in [3], 1.54%; in assay [4] it was 3.66%; in assay [5] it was 3.14%; in assay [6], 0.57%. Also, the inhibition in assay [7] is -1.38%; in assay [8], 2.77%; in [9], 2.17%; in assay [10], 7.56%.

Consider `COc1cc2ncn(-c3cc(O[C@@H](C)c4ccccc4Cl)c(C(N)=O)s3)c2cc1OC`, for which the inhibition in assay [1] was 7.74%; in [2], 4.69%; in assay [3] it was 19.3%; in [4], 5.52%; in assay [5], 10.4%; in assay [6] it was 1.03%. In addition, the inhibition in [7] turned out to be 0.67%; in assay [8], 3.47%; in assay [9] it was 4.57%; in assay [10] it was 7.99%.

Turning to `CCn1c(-c2nonc2N)nc2c(N3CCCC3)nccc21`, the inhibition in assay [1] was -2.89%; in assay [2], -0.04%; in assay [3], 0.27%; in assay [4], -0.88%; in [5], -0.91%; in assay [6], 0.88%. The inhibition in assay [7] was -1.63%; in assay [8] it was 2.1%; in assay [9] it was -1.35%; in assay [10], 2.28%.

Regarding `CS(=O)(=O)CCN(CC#N)Cc1ccc(-c2ccc3ncnc(Nc4ccc(OCc5cccc(F)c5)c(Cl)c4)c3c2)o1`, the inhibition in [1] was 1.93%; in assay [2] it was 0.91%; in [3] it was 1.78%; in assay [4] it was 3.59%; in [5], 2.16%; in [6], 2.16%. The inhibition was -0.23% in assay [7], 2.49% in assay [8], 7.27% in assay [9] and 2.5% in assay [10].
